Laboratory results reported in PubChem BioAssay (EPA / NIEHS).
Results filed as inconclusive are left out. Calls of active or inactive are those of the source. How the source made its calls: active means hit-call score of the fitted dose curve at least 0.9, where 1 is the maximum; inconclusive means response in the unintended direction; inactive means score below 0.9.

biological target: human CYP1A1, CYP1A1 (gene 1543) (UniProt P04798); test: NVS_ADME_hCYP1A1: NovaScreen (NVS) CYP450-related Enzyme Activity (ADME) Assay for human CYP1A1 (AID 2283100)
Protocol: NVS_ADME_hCYP1A1 is a biochemical, single-readout assay that uses extracted gene-proteins in a cell-free assay. Measurements were taken 1 hour after chemical dosing in a 96-well plate.NVS_ADME_hCYP1A1 is one of one assay component(s) measured or calculated from the NVS_ADME_hCYP1A1 assay. It is designed to make measurements of enzyme activity, a form of enzyme reporter, as detected with fluorescence intensity signals by Fluorescence technology.Data from the assay component NVS_ADME_hCYP1A1 was analyzed into 1 assay endpoint. This assay endpoint, NVS_ADME_hCYP1A1, was analyzed in the positive analysis fitting direction relative to Acetonitrile as the negative control and baseline of activity. Using a type of enzyme reporter, loss-of-signal activity can be used to understand changes in the enzymatic activity as they relate to the gene CYP1A1. Furthermore, this assay endpoint can be referred to as a primary readout, because this assay has produced multiple assay endpoints where this one serves a enzymatic activity function. To generalize the intended target to other relatable targets, this assay endpoint is annotated to the cyp intended target family, where the subfamily is xenobiotic metabolism.
Binding assays used specific radioligands (tritiated, iodinated) with non-radioactive competitive displacement ligands in agonist or antagonist protocols (as indicated) and various reference compounds and inhibitors to titrate specific binding to receptors and transporters. Most enzyme assays (CYPs, kinases, phosphatases, proteases, HDACs) used recombinant protein and specific substrates (fluorescence mostly, some colorimetric and radioactive) and inhibitors, followed by a biochemical separation of substrate and product. All assays for the biochemical HTS were initially run in duplicate at a single concentration (10 uM for CYP450 assays and 25 uM for all others). Assay-chemical combinations meeting a pre-defined threshold (e.g., 30% inhibition and other criteria defined below) were then run in singleton concentration-response format with maximum concentration of 20 uM for CYPs and 50 uM for all others. Each assay was run with positive and negative controls, and concurrent controls on every plate. The follow-up (secondary) screen tested active chemical-pairs in concentration series, as well as a few additional assays not tested in the primary screen, some selected negative inactives, and several cases re-run in the concentration series for confirmatory purposes.

Chain of human CYP1A1, CYP1A1 (gene 1543) (P04798 whole entry, looked up): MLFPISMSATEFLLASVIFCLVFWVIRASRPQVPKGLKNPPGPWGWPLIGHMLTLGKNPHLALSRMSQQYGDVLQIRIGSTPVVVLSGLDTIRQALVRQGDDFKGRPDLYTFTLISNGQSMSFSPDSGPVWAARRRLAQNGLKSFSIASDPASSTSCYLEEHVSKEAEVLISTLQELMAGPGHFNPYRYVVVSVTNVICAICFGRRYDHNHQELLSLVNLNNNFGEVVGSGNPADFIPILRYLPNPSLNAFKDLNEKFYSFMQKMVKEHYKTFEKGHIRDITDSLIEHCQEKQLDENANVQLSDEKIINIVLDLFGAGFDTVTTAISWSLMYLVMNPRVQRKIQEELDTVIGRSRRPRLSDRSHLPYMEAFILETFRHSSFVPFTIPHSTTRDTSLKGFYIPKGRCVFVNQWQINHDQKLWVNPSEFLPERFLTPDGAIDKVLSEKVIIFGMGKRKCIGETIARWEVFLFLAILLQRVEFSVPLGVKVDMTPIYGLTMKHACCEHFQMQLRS

Compound	AC50	outcome
COP(=S)(OC)SCN1C(=O)c2ccccc2C1=O	3.41 µM (active)	–
CCCCCCCCn1sccc1=O	–	inactive
Oc1ccc2ccc3cccc4ccc1c2c34	2.84 µM (active)	–
O=C(Nc1ccccc1)c1ccccc1I	–	inactive
CCOC(=O)[C@]1(c2ccccc2)Oc2ccccc2[C@@H]1N	–	inactive
O=[N+]([O-])C(Br)(CO)CO	12.7 µM (active)	–
Cc1cc(N=Nc2ccccc2C)ccc1N	5.4 µM (active)	–
[Cl-].[Cl-].[Hg+2]	14.3 µM (active)	–
Nc1ccc(N=Nc2ccccc2)cc1	–	inactive
Nc1ccc(Oc2ccc(N)cc2)cc1	–	inactive
Nc1ccc(Cc2ccc(N)cc2)cc1	–	inactive
CC(C)(C)C(O)(CCc1ccc(Cl)cc1)Cn1cncn1 (configuration not stated)	–	inactive
